Bioassay records: PubChem, National Center for Advancing Translational Sciences (NCATS)
G9a inh – blocks human histone lysine methyltransferase G9a; Q96KQ7; G9a H3K9 monomethylation, AlphaScreen, 2 h; Potency, µM (top dose mostly 102 µM), hits mostly inhibitors; 8.8% of 350,000 active; AID 504332; further: nearly all actives have a fitted effect of over 75% in size
Target sequence (Q96KQ7 913-1193 limits assumed): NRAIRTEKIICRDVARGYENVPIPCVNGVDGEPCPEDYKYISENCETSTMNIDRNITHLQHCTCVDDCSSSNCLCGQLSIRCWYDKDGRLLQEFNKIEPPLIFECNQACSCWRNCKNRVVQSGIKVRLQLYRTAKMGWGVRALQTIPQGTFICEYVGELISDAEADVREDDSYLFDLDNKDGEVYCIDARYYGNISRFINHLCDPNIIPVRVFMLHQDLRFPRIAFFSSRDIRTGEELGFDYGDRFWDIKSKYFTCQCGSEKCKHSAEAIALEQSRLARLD
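Signal arises when biotinylated H3K9 peptide, once monomethylated, bridges streptavidin donor and antibody-captured acceptor beads. Enzyme at 20 nM was preincubated 15 min with test compounds; peptide 500 nM and SAM 20 uM then reacted for 2 h.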
HP1b binding inh – inhibitors of HP1-beta chromodomain binding to methylated histone tails. P83916. AID 540317. Potency, µM (highest dose often 114 µM), usual class: inhibitors. AlphaScreen HP1-beta / biotin-H3K9me3 peptide binding. 0.56% of 390,000 active; further: nearly all actives have a fitted effect of over 70% in size
Target sequence (P83916 whole entry, looked up): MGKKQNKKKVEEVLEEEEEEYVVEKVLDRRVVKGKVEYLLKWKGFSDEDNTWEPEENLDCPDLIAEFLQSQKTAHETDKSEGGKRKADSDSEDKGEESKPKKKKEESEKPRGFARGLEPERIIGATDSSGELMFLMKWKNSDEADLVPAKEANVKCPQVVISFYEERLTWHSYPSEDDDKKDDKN
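Compound inhibition of the preformed complex between 50 nM HP1-beta and 50 nM biotinylated H3K9me3 peptide was read by AlphaScreen. Buffer was PBS pH 7.4 with 0.01% Tween-20. Incubations ran 30 min at room temperature, with 10 ug/mL donor/acceptor beads.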
BAZ2B block – BAZ2B (human) inhibition; AlphaScreen BAZ2B-H3K14Ac peptide displacement; Q9UIF8; Potency, µM (doses to about 114 µM), actives largely listed as inhibitors; AID 504333; 4.4% of 360,000 active; further: nearly all actives have a fitted effect of over 60% in size
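AlphaScreen displacement of biotin-H3(5-23)K14Ac peptide (50 nM final) from BAZ2B (50 nM final) in PBS pH 7.4, 0.01% Tween-20; complex preformed 30 min RT, then compounds (top 110 uM) 30 min RT, beads 20 min dark.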
Sfp inh – inhibitors of Bacillus subtilis Sfp phosphopantetheinyl transferase | Q9F4F7 | Biochemical Sfp PPTase activity, qHTS | Potency, µM, most hits filed as inhibitors | 3.5% of 310,000 active;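 further: the enzyme is Sfp with the accession as filed and its product quenches rhodamine fluorescence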
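With Hepes-Na pH 7.6 buffer containing 10 mM MgCl2, Sfp (15 nM) modified BHQ-2-YbbR (12.5 uM) using rhodamine-CoA (5 uM). Two reads 30 minutes apart at 525/598 nm yielded each well's rate.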
JMJD2A Tudor – JMJD2A Tudor domain (human) inhibition; Potency, µM (titrated, usually from 114 µM), most hits filed as inhibitors; AlphaScreen JMJD2A-Tudor / H3K4me3 peptide binding; 4.4% of 390,000 active; O75164; further: nearly all actives have a fitted effect of over 50% in size
A number is an active result; ! = not active in a repeat; [ ] = remark or other dose. An excerpt weighted towards active compounds, which were near 12% of everything screened. The call rests on the fitted dose curve; in most records, active means well fitted curve in the direction sought with a large enough effect; inconclusive means small, poorly fitted or top-dose-only effect, or another doubt; inactive means no such curve, though single readings can be large; an effect the other way counts as inactive or inconclusive.

`CC(=O)Nc1ccc2sc(C)nc2c1` gave HP1b binding inh inactive, BAZ2B block inactive, Sfp inh inactive and JMJD2A Tudor inactive.
`COC(=O)c1[nH]c2cc(OC)c(OC)cc2c1/C=N/Nc1ccccc1` gave G9a inh 35µM, HP1b binding inh inactive, BAZ2B block inactive, Sfp inh inactive and JMJD2A Tudor inactive.
For CCn1c(O)c(C2=NCCCC2)c2ccccc21 the results were G9a inh inactive, HP1b binding inh inconclusive, BAZ2B block inactive, Sfp inh inactive and JMJD2A Tudor inconclusive.
COc1ccc(-c2nc(C(=O)NCC3CCCO3)cc3c2[nH]c2ccccc23)cc1 (stereo not given) was read as G9a inh inactive[12.7 µM], HP1b binding inh inactive, BAZ2B block inconclusive, Sfp inh inactive and JMJD2A Tudor inactive.
COc1ccc(C(=O)Nc2cccnc2Cl)cc1OC was read as G9a inh inactive, HP1b binding inh inactive, BAZ2B block inconclusive, Sfp inh inactive and JMJD2A Tudor inactive.
Screening C#CCN(CC=C)C(=O)CCc1nnc(COc2ccccc2)o1 returned G9a inh inactive, HP1b binding inh inactive, BAZ2B block inactive, Sfp inh inactive and JMJD2A Tudor inactive.
`Cc1ccc(-c2nn(CC(=O)NCC3CCCO3)c(=O)c3ccccc23)cc1` (stereo not given) gave G9a inh inconclusive, HP1b binding inh inactive, BAZ2B block inactive, Sfp inh inactive and JMJD2A Tudor inactive.
CC(C)(C)NC(=O)CN(C(=O)CS(=O)CC(=O)Nc1ccc(F)cc1)c1ccccc1 (stereo not given) was read as G9a inh 50µM, HP1b binding inh inactive, BAZ2B block inactive, Sfp inh inactive and JMJD2A Tudor inactive.
For Cn1cccc1Cc1nnc(SCC(=O)Nc2nccs2)n1CCc1ccccc1 the results were G9a inh 50.1µM, HP1b binding inh inactive, BAZ2B block inconclusive, Sfp inh 79.4µM and JMJD2A Tudor inconclusive.
O=C(Nc1ccc2nc(-c3ccco3)c(-c3ccco3)nc2c1)N1CCCCCC1 was read as G9a inh 5.01µM, HP1b binding inh 15.8µM, BAZ2B block 11.2µM, Sfp inh 14.1µM and JMJD2A Tudor 12.6µM.
`COCCNC(=O)CSc1nc2ccccc2c(=O)n1CCCC(=O)NCc1ccccc1` gave G9a inh inactive, HP1b binding inh inactive, BAZ2B block inactive, Sfp inh inactive and JMJD2A Tudor inactive.
For CC(Oc1ccc(Cl)cc1Cl)C(=O)Nc1ccc(O)cc1 (stereo not given) the results were G9a inh 25.1µM, HP1b binding inh inactive, BAZ2B block 50.1µM, Sfp inh inconclusive and JMJD2A Tudor inactive[11.4 µM].
`O=C(/C=C/c1cccs1)Nc1ccc(N2CCOCC2)c(S(=O)(=O)Nc2cc(Cl)ccc2Cl)c1` gave G9a inh 56µM, HP1b binding inh inactive, BAZ2B block inactive, Sfp inh inactive and JMJD2A Tudor inactive.
For COc1ccc(OC)c(C2C(C(=O)c3cccs3)=C(O)C(=O)N2CCN2CCOCC2)c1 (stereo not given) the results were G9a inh 45µM, HP1b binding inh inactive, BAZ2B block inactive, Sfp inh inconclusive and JMJD2A Tudor inactive.
Screening Cn1cccc1/C=N/N1CCN(Cc2ccccc2Cl)CC1 returned G9a inh 28µM, HP1b binding inh inconclusive, BAZ2B block 35µM, Sfp inh 56µM and JMJD2A Tudor 50µM.
Screening O=C(CN1C(=O)C(=O)N(C2CCCC2)C1=O)NCCc1ccc(Cl)cc1Cl returned G9a inh inactive[2.33 µM], HP1b binding inh inactive, BAZ2B block inactive and JMJD2A Tudor inactive.
Screening CCOC(=O)c1[nH]c2ccc(Br)cc2c1NC(=O)CCN1CCC(C)CC1 returned G9a inh inactive, HP1b binding inh inactive, BAZ2B block inactive, Sfp inh inactive and JMJD2A Tudor inactive.
Screening CN(C(=O)COC(=O)c1ccccc1Cc1ccccc1)c1c(N)n(Cc2ccccc2)c(=O)[nH]c1=O returned G9a inh 50.1µM, HP1b binding inh inactive, BAZ2B block inactive and JMJD2A Tudor inactive.
For Cc1ccc(NC(=O)Cn2c(-c3ccc4c(c3)OCO4)cn(-c3ccccc3)c2=O)cc1C the results were G9a inh inconclusive, HP1b binding inh inactive, BAZ2B block inactive and JMJD2A Tudor inconclusive.
`Cc1ccc(/C=C/C(=O)OCC(=O)N2CC(=O)Nc3ccccc32)o1` gave G9a inh 50µM, HP1b binding inh inactive, BAZ2B block inconclusive, Sfp inh inactive and JMJD2A Tudor 56µM.
`CCC(CO)Oc1cc(NCc2ccc(C(C)(C)C)cc2)c2ncn(C(C)C)c2c1` (stereo not given) gave HP1b binding inh inactive and JMJD2A Tudor 25µM.
`CCc1ccc(NC(=O)N(CCN2CCOCC2)Cc2ccc3c(c2)CCCN3CC)cc1` gave G9a inh 32µM, HP1b binding inh 28µM, BAZ2B block inconclusive, Sfp inh inconclusive and JMJD2A Tudor 22µM.
c1nnc(NC2=NCCCCC2)s1 was read as G9a inh inactive, HP1b binding inh inactive, BAZ2B block inactive, Sfp inh inactive and JMJD2A Tudor inactive.
For COc1cccc(-n2cc(C(=O)NCc3ccccc3OC)c3ccccc3c2=O)c1 the results were G9a inh inactive, HP1b binding inh inactive, BAZ2B block inactive and JMJD2A Tudor inactive.
For Nc1ccc(S(=O)(=O)N2CCN(S(=O)(=O)c3c(F)cccc3F)CC2)cc1 the results were JMJD2A Tudor 89.1µM.
Screening COc1cc(/C=N/N(c2ccccc2)c2ccccc2)ccc1O returned G9a inh 28µM, HP1b binding inh inactive, BAZ2B block 45µM, Sfp inh inactive and JMJD2A Tudor 32µM.
Screening O=c1[nH]c(Nc2ccccc2Cl)cc2ccccc12 returned HP1b binding inh inactive and JMJD2A Tudor inactive.
For C=CCNCCCOc1ccc(Cl)cc1C(C)(C)C the results were G9a inh 10µM, HP1b binding inh inconclusive, BAZ2B block 40µM, Sfp inh inconclusive and JMJD2A Tudor 4.5µM.
Screening O=C(CN1C(=O)S/C(=C/c2cccnc2)C1=O)N1CCOCC1 returned G9a inh inactive, HP1b binding inh inactive, BAZ2B block inactive, Sfp inh inactive and JMJD2A Tudor inactive.
For Cc1ccc(-c2nnn(CC(=O)N(c3cccc(O)c3)C(C(=O)NC(C)(C)C)c3cccs3)n2)o1 (stereo not given) the results were G9a inh 45µM, HP1b binding inh inactive, BAZ2B block inactive, Sfp inh inactive and JMJD2A Tudor inactive.
Screening NC1=NC(=O)C(=Cc2ccccc2)S1 returned HP1b binding inh inactive and JMJD2A Tudor inactive.
Screening O=C(CSc1nnc(CCc2ccccc2)n1-c1ccc(Cl)cc1)c1ccccc1 returned G9a inh 11.2µM, HP1b binding inh inactive, BAZ2B block inactive, Sfp inh inactive and JMJD2A Tudor inactive.
For Cc1ccc2nc(SCC(=O)c3c(N)n(C)c(=O)n(C)c3=O)[nH]c2c1 the results were G9a inh 0.891µM, HP1b binding inh inactive, BAZ2B block inconclusive, Sfp inh inactive and JMJD2A Tudor inactive.
`O=C1c2ccccc2NC(c2ccc([N+](=O)[O-])cc2)N1O` (stereo not given) gave G9a inh 56.2µM, HP1b binding inh inactive, BAZ2B block inactive, Sfp inh inactive and JMJD2A Tudor inactive.
Screening COc1ccc(-c2cc3nc(C4CCN(C(=O)OC(C)(C)C)CC4)c(C(=O)Nc4cc(C)cc(C)c4)cn3n2)cc1 returned G9a inh inactive, HP1b binding inh inactive, BAZ2B block inactive and JMJD2A Tudor inactive.
Screening COc1ccc(Br)cc1CNC(=O)CCCn1c(=O)c2cccn2c2cccnc21 returned G9a inh inactive, HP1b binding inh inactive, BAZ2B block inactive and JMJD2A Tudor inactive.
`CCCCn1c(NC(=S)Nc2ccccc2)nc2ccccc21` gave G9a inh inactive, HP1b binding inh inconclusive, BAZ2B block 7.94µM, Sfp inh inactive and JMJD2A Tudor 39.8µM.
